Only some compounds are listed: those with a hit (about 31% of all), similar ones and a draw of the others.
CYP2C19 inh = blocks human cytochrome P450 2C19. P33261. CYP2C19 Supersomes, luciferin-H EGE luminescence, 30 min. inhibition, % at 5 µM. 96,000 compounds, 21% hits. AID 778;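 active = CYP2C19 inhibition above a set limit at 5 µM in the primary screen, cut at about 50% in these data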;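 also: plate controls were negative control wells for no effect and 2.5 mM tranylcypromine positive control for full effect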
CYP2C9 act = activators of human CYP2C9; recombinant CYP2C9, luciferin-H conversion, luminescence; stronger effect = higher value; factor 1 = untreated enzyme, 0 = blocked; activation factor at 5 µM; P11712; 96,000 compounds, 1.4% hits;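 active = activation factor of 2 or more for CYP2C9 at a 5 µM dose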;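 also: 0 = sulfaphenazole-blocked wells and 1 = vehicle-only wells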
Target sequence (P11712 whole entry, looked up): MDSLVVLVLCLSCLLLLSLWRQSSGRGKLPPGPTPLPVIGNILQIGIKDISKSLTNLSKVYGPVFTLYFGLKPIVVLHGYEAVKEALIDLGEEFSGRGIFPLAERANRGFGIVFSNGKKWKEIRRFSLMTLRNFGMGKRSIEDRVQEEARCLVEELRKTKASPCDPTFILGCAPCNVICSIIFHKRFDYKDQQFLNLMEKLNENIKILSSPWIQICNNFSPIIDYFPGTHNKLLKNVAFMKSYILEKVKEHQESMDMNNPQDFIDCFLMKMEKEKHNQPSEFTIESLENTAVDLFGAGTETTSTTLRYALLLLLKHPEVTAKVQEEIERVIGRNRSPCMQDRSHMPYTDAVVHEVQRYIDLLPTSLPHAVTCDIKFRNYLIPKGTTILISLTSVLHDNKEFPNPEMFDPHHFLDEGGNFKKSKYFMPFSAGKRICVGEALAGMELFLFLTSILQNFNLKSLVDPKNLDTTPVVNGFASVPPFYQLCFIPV
CYP2C9 inhib = human CYP2C9 inhibition; P11712; inhibition, % at 5 µM; CYP2C9 Supersomes, luciferin-H conversion, luminescence; 96,000 compounds, 20% hits;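 active = blocking of liver enzyme CYP2C9 beyond about 50% at 5 µM, limit read from the data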
CYP2C19 activ = increases human CYP2C19 enzyme activity; recombinant CYP2C19, luciferin-H EGE luminescence; stronger effect = higher value; 0 = fully inhibited enzyme, 1 = untreated enzyme; activation factor at 5 µM; 96,000 tested, under 10 active;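 active = activation factor of at least 2 at 5 µM in the primary screen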;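 also: 0 = wells with 2.5 mM tranylcypromine and 1 = vehicle-only wells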
An asterisk follows results filed as active.

SMILES	CYP2C19 inh	CYP2C9 act	CYP2C9 inhib	CYP2C19 activ
O=c1[nH]c(=O)n(Cc2ccc(F)cc2)c(O)c1C=NCCCn1ccnc1	32.7	0.1	86.4*	0.7
CN(C)C1(c2nnnn2CCOC(=O)Nc2ccc(Cl)cc2)CCCCC1	100.0*	0.1	86.7*	0
O=C(CCCOc1ccc(Cl)cc1Cl)N1CCC2(CC1)OCCO2	74.0*	0.6	44.9	0.3
O=C(c1ccco1)c1cn(Cc2ccccc2Cl)c2ccccc12	-26.9	0.1	89.3*	1.3
CC(C)C/C(=N/O)c1c[nH]c2ccccc12	77.3*	0.4	58.9*	0.2
Cc1ccc(S(=O)(=O)N2CCC(C(=O)N3CCC4(CC3)OCCO4)CC2)cc1	-10.2	1.4	-43.3	1.1
CCOP(=O)(OCC)C(O)c1ccc(OC)c(OC)c1 (centres undefined)	14.6	1.2	-15.2	0.9
CN(CCCCC(=O)/C=N/O)Cc1ccccc1 (tested in a mixture with another compound)	6.6	1.1	-13.0	0.9
Cc1ccc2c(c1)CC1(CN2C)C(=O)NC(=O)N(CCc2ccccc2)C1=O (centres undefined)	11.6	0.5	47.9	0.9
O=c1[nH]c(=O)n(Cc2ccc(F)cc2)c(O)c1C=NCCCO	-2.9	1.1	-5.7	1
COc1cc(-n2c(=S)[nH]c3ccccc3c2=O)c(Cl)cc1Cl	90.5*	0.4	57.8*	0.1
Cc1cc(OC(=O)CCCNC(=O)OC(C)(C)C)c2c3c(c(=O)oc2c1)CCC3	41.3	0.4	55.2*	0.6
CCOc1c(P(=S)(N(C)C)N(C)C)c(C)nn1-c1ccccc1	88.8*	0.2	78.5*	0.1
CCCCOC(=O)COc1cc(C)cc2oc(=O)c3c(c12)CCC3	39.5	0.5	46.2	0.6
CCCCC(=O)C1C(=O)NC(=O)NC1=O	5.1	1	3.6	0.9
CCC12CN3CC(CC)(CN(C1)C3c1cccnc1)C2=O (centres undefined)	6.7	1.2	-16.3	0.9
Cn1c(O)c(C=NCc2ccco2)c(=O)n(C)c1=O	52.3*	0.7	27.9	0.5
CC1CCCCN1CC(=O)c1ccc2cc[nH]c2c1 (centres undefined)	17.6	0.7	25.2	0.8
O=C(O)Cn1cc(C(=O)c2ccccc2)c2ccccc21	-7.7	1	-2.1	1.1
CCCC(=O)c1c(O)[nH]c(=O)[nH]c1=O	-15.8	1.1	-5.3	1.2
O=C1Nc2ccccc2/C1=C/c1cnc[nH]1	98.9*	0.1	92.1*	0
CN1C(=O)N(C)C(=O)C(CCc2ccncc2)(Cc2ccc3c(c2)OCO3)C1=O	98.8*	0.3	73.7*	0
COc1ccccc1N1C(=O)NC(=O)C2(Cc3cc(C)ccc3N(C)C2)C1=O (centres undefined)	43.1	0.3	68.1*	0.6
Cc1ccc(C(=O)n2cc(CCN3CCS(=O)(=O)CC3)c3ccccc32)cc1	38.6	0.6	42.2	0.6
CN1C(=O)C(=Cc2ccc(N3CCCCCC3)o2)C(=O)N(C)C1=S	59.2*	0.8	23.1	0.4
SMILES	CYP2C19 inh	CYP2C9 act	CYP2C9 inhib	CYP2C19 activ
Cc1cc(OCc2ccc([N+](=O)[O-])cc2)c2c3c(c(=O)oc2c1)CCCC3	60.2*	0.2	78.9*	0.4
CN(C)C(Cc1ccccc1)C(=O)c1ccc(-c2ccccc2)cc1 (centres undefined)	49.6	0.3	74.5*	0.5
Oc1ccc(/C=N/NP(=S)(c2ccccc2)c2ccccc2)cc1	79.3*	0.1	85.5*	0.2
Cc1cc(N2C(=O)CC(N3CCC(n4c(=O)[nH]c5ccccc54)CC3)C2=O)no1 (centres undefined)	-2.9	1.1	-9.4	1
CN(CCc1ccccc1)Cc1ccccc1[N+](=O)[O-]	90.9*	0.2	75.7*	0.1
C=CCOC(=O)C1=C(C)OC(N)=C(C(=O)OCC)C12C(=O)N(CC(N)=O)c1ccccc12 (centres undefined)	-7.3	1	-4.6	1.1
COc1cccc(NC(=O)CN2CC(c3ccccc3)CC2=O)c1 (centres undefined)	61.2*	1	-0.4	0.4
CCC(=Nc1cc(OC)ccc1OC)c1c(O)[nH]c(=O)[nH]c1=O	-7.2	1.1	-9.5	1.1
O=C1NC(=O)C(CCc2ccncc2)(C2CCCCC2)C(=O)N1	64.5*	0.3	69.9*	0.4
CC(=O)c1c(C)n(CCCOC(C)C)c2ccc(O)cc12	62.0*	0.4	55.2*	0.4
CC1CN=C(Nc2cccc3ccccc23)S1 (centres undefined)	5.3	1.1	-14.2	0.9
CC1=NN(c2ccccc2)C(=O)C1/C=C1/C(=O)NC(=O)N(c2cccc(C)c2)C1=O (centres undefined)	-14.0	0.8	16.2	1.1
CCCCn1c(O)c(C(C)=NCCCn2ccnc2)c(=O)[nH]c1=O	32.7	0.1	90.2*	0.7
CC(=NCc1ccco1)c1c(O)n(C)c(=O)n(C)c1=O	35.5	0.8	18.4	0.6
Cn1c(O)c(C(=O)c2ccccc2Cl)c(=O)n(C)c1=O	-7.9	1	-0.7	1.1
O=c1c2ccccc2nc(-c2cccs2)n1-c1cnccn1	7.1	0.9	6.1	0.9
CN1CCc2c(c(N3CCCCC3)nc3n[nH]c(N)c23)C1	-20.0	1.3	-25.6	1.2
CC1(C)C2CC=C(CN3CCOCC3)C1C2 (centres undefined)	-1.8	1.2	-15.5	1
CCCCCCN=Cc1c(O)n(C)c(=O)n(C)c1=O	2.4	1	-2.0	1
Cc1nn(-c2ccccc2)c2c1C(c1ccc3c(c1)OCO3)SCC(=O)N2 (centres undefined)	90.4*	0.1	90.0*	0.1
Cc1ccc(-n2c(-c3cccs3)nc3ccccc3c2=O)cc1	35.7	0.4	57.9*	0.6
CN(Cc1ccccc1)Cc1ccccc1OC(=O)N(C)C	54.1*	1.1	-5.9	0.5
Cc1ccc(CN2CCN(C)CC2)c(C)c1	20.4	1.1	-7.0	0.8
C=CCn1c(O)c(C(C)=NCc2cccnc2)c(=O)[nH]c1=O	68.2*	0.9	8.0	0.3
COc1ccc(OP(=O)(Nc2ccccc2)Nc2ccccc2)cc1	82.7*	0.3	69.3*	0.2
SMILES	CYP2C19 inh	CYP2C9 act	CYP2C9 inhib	CYP2C19 activ
Cn1c(O)c(C=NCCN2CCN(C(=O)c3ccccc3)CC2)c(=O)n(C)c1=O	-13.1	1.2	-18.8	1.1
N#Cc1ccccc1Cn1cc(C(=O)c2ccco2)c2ccccc21	66.1*	0.4	55.5*	0.3
CCCCn1c(O)c(C(CC)=NCCN2CCOCC2)c(=O)[nH]c1=O	36.7	0.4	63.8*	0.6
O=c1[nH]c(CN2CC=C(c3ccccc3)CC2)nc2cc(C(F)(F)F)ccc12	39.3	0.2	79.4*	0.6
CCN(CC)c1ccc(N=Cc2c(O)n(-c3ccc(OC)cc3)c(=O)[nH]c2=O)cc1	-8.6	1.1	-14.0	1.1
Cc1cc(OC(=O)c2ccco2)c2c3c(c(=O)oc2c1)CCC3	-19.7	1.1	-14.2	1.2
CC1CN=C(Nc2ccc(N(C)C)cc2)S1 (centres undefined)	56.1*	1	3.1	0.4
